Measured potencies and affinities stand elsewhere. Active and inactive are the calls of the source.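 How the source made its calls: active means peak inhibition of the TRPC4 channel signal over 30% at some dose, with a fitted dose response curve; inactive means no inhibition or no dose response curve.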
Each molecule was assayed against Short transient receptor potential channel 4 (Mus musculus) (UniProt Q9QUQ5) (assay: mouse TRPC4 block via Gq-coupled stimulation – cell-based, acetylcholine stimulus, HEK293 TRPC4, Fluo-4, SAR follow-up (AID 492996)). Conditions: HEK293 TRPC4 cells, ACh-evoked Fluo-4 calcium flux; series mostly up to 20 µM.
Chain of Short transient receptor potential channel 4 (Mus musculus) (Q9QUQ5 whole entry, looked up): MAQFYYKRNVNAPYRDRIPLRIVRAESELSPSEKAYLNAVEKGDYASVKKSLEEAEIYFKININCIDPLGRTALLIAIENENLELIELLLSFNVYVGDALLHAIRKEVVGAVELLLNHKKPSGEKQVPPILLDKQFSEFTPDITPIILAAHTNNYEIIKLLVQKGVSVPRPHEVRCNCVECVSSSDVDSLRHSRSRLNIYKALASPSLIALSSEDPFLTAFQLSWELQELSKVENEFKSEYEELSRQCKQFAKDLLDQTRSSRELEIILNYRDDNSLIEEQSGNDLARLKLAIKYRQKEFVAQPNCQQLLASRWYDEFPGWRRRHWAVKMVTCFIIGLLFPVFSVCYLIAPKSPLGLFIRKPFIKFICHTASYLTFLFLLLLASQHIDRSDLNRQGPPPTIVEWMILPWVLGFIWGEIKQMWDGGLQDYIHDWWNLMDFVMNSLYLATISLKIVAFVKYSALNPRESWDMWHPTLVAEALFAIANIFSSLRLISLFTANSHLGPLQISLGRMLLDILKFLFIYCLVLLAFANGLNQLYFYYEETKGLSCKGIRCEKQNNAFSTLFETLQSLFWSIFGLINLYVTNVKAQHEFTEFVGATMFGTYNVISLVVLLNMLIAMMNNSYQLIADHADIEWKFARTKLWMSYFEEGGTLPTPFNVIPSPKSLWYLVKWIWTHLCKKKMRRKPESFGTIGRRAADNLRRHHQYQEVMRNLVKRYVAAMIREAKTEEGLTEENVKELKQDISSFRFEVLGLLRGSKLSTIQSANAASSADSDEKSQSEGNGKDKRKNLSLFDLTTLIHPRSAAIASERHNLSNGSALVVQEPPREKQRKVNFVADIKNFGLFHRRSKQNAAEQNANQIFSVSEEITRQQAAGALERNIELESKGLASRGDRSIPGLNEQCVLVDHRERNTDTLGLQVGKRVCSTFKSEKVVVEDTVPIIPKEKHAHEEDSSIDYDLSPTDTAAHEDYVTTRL

outcome, inactive:
Cc1ccc2nc(N3CCCCCC3)cc(C)c2c1
COc1ccccc1N1CCN(c2cc(C)c3ccccc3n2)CC1
CCc1ccc2nc(N3CCCCCC3)cc(C)c2c1
Cc1cc(N2CCN(c3ncccn3)CC2)nc2ccccc12
Cc1cc(N2CCOc3ccccc32)nc2ccccc12
Cc1ccnc(N2CCCCCC2)n1
CCN(CC)c1cc(C)c2ccccc2n1
Cc1cc(N2CCN(CC3CCCO3)CC2)nc2ccccc12 (stereo unspecified)
COc1ccc(N2CCN(c3cc(C)c4ccccc4n3)CC2)cc1
Cc1cc(N2CCCCCC2)nc2ccc(F)cc12
Cc1cc(N2CCN(c3ccccc3C#N)CC2)nc2ccccc12
COCCN(C)c1cc(C)c2ccccc2n1
Cc1cc(N2CC(C)CC(C)C2)nc2ccccc12 (stereo unspecified)
Cc1cc(N(C)CCN(C)C)nc2ccccc12
c1ccc(-c2cc(N3CCCCCC3)nc3ccccc23)cc1
Cc1cc(N2CCCCCC2)nc2c(C)cccc12
Cc1cc(N2CCCC(O)C2)nc2ccccc12 (stereo unspecified)
Cc1cc(N2CCOCC2)nc2ccccc12
FC(F)(F)c1cc(N2CCCCCC2)nc2ccccc12
Cc1cc(N2CCC(N3CCOCC3)CC2)nc2ccccc12
Cc1ccnc(N2CCCCCC2)c1
